Assay outcomes (PubChem BioAssay)
A3A deaminase – blocks human APOBEC3A ssDNA deamination | recombinant A3A, FAM/TAMRA ssDNA deamination fluorescence | inhibition, % at 20 µM | hit rate 0.41% among 330,000 | AID 493011;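 active = at least 40% inhibition at 20 µM here, with at most 30% in a related deaminase screen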
Target sequence (P31941 whole entry, looked up): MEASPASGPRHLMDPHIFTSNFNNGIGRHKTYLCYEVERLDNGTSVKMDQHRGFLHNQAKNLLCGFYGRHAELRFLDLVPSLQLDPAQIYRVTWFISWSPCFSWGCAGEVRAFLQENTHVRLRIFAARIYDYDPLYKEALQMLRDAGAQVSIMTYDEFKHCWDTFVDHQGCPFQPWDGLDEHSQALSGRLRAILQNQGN
PfGluPho inh – PfG6PD (Plasmodium falciparum) enzyme inhibition | PfGluPho enzyme, NADPH resazurin-diaphorase fluorescence | inhibition, % at 20 µM | hit rate 0.78% among 350,000 | AID 504690;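 active = inhibition reaching at least a set limit at 20 µM in the primary screen, cut at about 59% in these data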
NadD inh – inhibitors of Staphylococcus aureus NadD. purified NadD enzyme, colorimetric absorbance read-out. hit rate 0.78% among 360,000. inhibition, % at 20 µM. AID 602399; in the data active = inhibition above about 26%
H9c2 TAG inh – triacylglycerol accumulation inhibition; H9c2 cells, Nile Red lipid (TAG) fluorescence; cells loaded with 200 µM oleic acid; inhibition, % at 12.5 µM; hit rate 0.66% among 230,000; AID 651582;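 active = pattern-corrected inhibition of lipid staining of at least 50% with the nuclear-stain viability signal not falling by more than 50%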
H9c2 protect – protects H9c2 cardiomyocytes from peroxide injury; protection from H2O2 cell death, % at 20 µM; H2O2 injury protection, ATPLite, 2 h; hit rate 0.63% among 360,000;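 active = compounds giving at least 50% protection of heart cells from peroxide-induced death in the single-dose screen, raw or plate-pattern-corrected value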
A3G deaminase – inhibitors of human APOBEC3G DNA deaminase. Q9HC16. recombinant A3G, ssDNA deamination FAM/TAMRA fluorescence. inhibition, % at 20 µM. hit rate 0.28% among 330,000;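 active = inhibition of at least 40% at 20 µM, with no more than 30% in the related APOBEC3A deaminase screen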
Target sequence (Q9HC16 whole entry, looked up): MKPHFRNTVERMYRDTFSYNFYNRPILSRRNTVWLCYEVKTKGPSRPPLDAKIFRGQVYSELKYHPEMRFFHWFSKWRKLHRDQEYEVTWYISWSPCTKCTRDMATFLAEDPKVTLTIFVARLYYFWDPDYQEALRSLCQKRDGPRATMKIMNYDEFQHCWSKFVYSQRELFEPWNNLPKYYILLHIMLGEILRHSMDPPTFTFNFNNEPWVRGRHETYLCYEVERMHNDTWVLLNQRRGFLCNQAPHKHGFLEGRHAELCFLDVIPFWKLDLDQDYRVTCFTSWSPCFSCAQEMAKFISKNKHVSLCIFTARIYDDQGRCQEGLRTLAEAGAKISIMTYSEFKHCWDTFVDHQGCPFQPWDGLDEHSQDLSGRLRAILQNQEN
A3A conf – APOBEC3A (human) deaminase inhibition, confirmed. shares compounds with A3A deaminase. recombinant A3A, ssDNA deaminase UDG fluorescence assay. hit rate 63% among 1,400. AID 493151. inhibition, % at 20 µM;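 active = inhibition reaching a set limit, 80% of the first screen's cutoff, at 20 µM in any replicate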
UDG A3A counter – UDG inhibition in APOBEC3A counter-screen; shares compounds with A3A deaminase; UDG counterscreen, FAM/TAMRA uracil oligo fluorescence; inhibition, % at 20 µM; 1,000 tested, under 10 active; call rule not given here
A number is an active result; 0 = inactive; - = not tested or not shown; ! = not active in a repeat. This is a sample that favours compounds with a hit; in the whole collection about 2.9% have one here.

SMILES	A3A deaminase	PfGluPho inh	NadD inh	H9c2 TAG inh	H9c2 protect	A3G deaminase	others
O=C1NC(=O)N(c2ccccc2)C(=O)/C1=C/c1ccc(Sc2ccccc2)o1	-	0	37	-	0	-
C[N+]12CCC(CC1)C(C#N)(N1CCOCC1)C2 (centres undefined)	46	0	0	0	0	0	A3A conf=81;UDG A3A counter=0
COc1ccc(C(=O)O)cc1OC	-	0	0	-	0	-
Cc1cc(C)c(S(=O)(=O)N2Cc3ccccc3-n3nncc3C2)c(C)c1	-	0	0	0	0	-
O=c1[nH]c2ccccc2n1CCCN1CCC(n2c(=O)[nH]c3cc(Cl)ccc32)CC1	0	0	0	0	63	0
CCCCn1nnnc1C(CCSC)N1CCC(n2c(=O)[nH]c3ccccc32)CC1 (centres undefined)	-	-	0	-	0	-
Cc1cc(/C=C2\C(=O)NC(=O)N(c3cccc(F)c3)C2=O)c(C)n1-c1cc(C(=O)O)cc(C(=O)O)c1	70	0	0	-	0	0	A3A conf=53;UDG A3A counter=0
CCN(CC)P(c1n(C)cc[n+]1C)N(CC)CC	62	0	0	0	0	0	A3A conf=65;UDG A3A counter=0
O=C1NC(=O)N(c2ccccc2F)C(=O)/C1=C/c1ccc(Sc2nc3ccccc3[nH]2)o1	-	0	45	-	0	-
C[C@@H]1CN([C@@H](C)CO)C(=O)CCCn2nncc2CO[C@@H]1CN(C)C(=O)Oc1cccc2ccccc12	-	0	0	0	0	-
COC(=O)C1=C(c2ccc(OCc3ccccc3)cc2)C[C@@H]2CC[C@H]1N2C(=O)NC1CCN(Cc2ccccc2)CC1	0	0	0	0	0	0
CC(C)N1C(=O)/C(=C/C=C/c2ccco2)C(=O)N(Cc2ccco2)C1=O	0	0	0	0	0	0
COc1ccc(CN2C(=O)NC(=O)/C(=C/c3ccc([N+](=O)[O-])s3)C2=O)cc1	0	67	45	0	0	0
COc1ccccc1N1C(=O)NC(=O)/C(=C\c2cnn(-c3ccccc3)c2)C1=O	0	0	0	0	0	0
CN(C)[C@@H]1C(=O)C(C(N)=O)=C(O)[C@@]2(O)C(=O)C3=C(O)c4c(O)cccc4[C@@](C)(O)C3C[C@@H]12 (some centres undefined)	0	0	0	0	0	0
COc1ccc(-c2ccc3c(c2)CNCc2cnnn2-3)cc1	-	-	0	-	0	-
COc1ccc(N2C(=O)NC(=O)/C(=C\c3ccc([N+](=O)[O-])s3)C2=O)cc1	0	63	0	-	0	0
C[CH2][Hg][S]c1ccccc1C(=O)O	0	0	0	0	0	0
COc1cccc(C(c2nnnn2-c2c(C)cccc2C)N2CCC(n3c(=O)[nH]c4ccccc43)CC2)c1OC (centres undefined)	-	-	0	-	0	-
O=C1NC(=O)N(Cc2ccc(F)cc2)C(=O)/C1=C\c1ccc([N+](=O)[O-])s1	0	71	37	0	0	0
CCCCCN1C(=O)c2ccccc2[C@@]2(C(=O)OCC)Cc3cc(OC)ccc3[C@@H]12	-	-	0	-	-	-
COc1cc(C)c(CN2CC=C(c3ccc(F)cc3)CC2)cc1C	0	0	0	0	0	0
O=C1NC(=O)N(Cc2ccc(F)cc2)C(=O)/C1=C\c1ccc(N2CCCC2)cc1	0	0	33	0	0	0
COc1ccc(CN2Cc3cnnn3-c3ccccc3C2C)cc1 (centres undefined)	-	0	0	0	0	-
COc1ccc(N2C(=O)NC(=O)/C(=C/c3ccc([N+](=O)[O-])s3)C2=O)cc1	0	0	0	0	0	0
SMILES	A3A deaminase	PfGluPho inh	NadD inh	H9c2 TAG inh	H9c2 protect	A3G deaminase	others
O=C1NC(=O)N(Cc2ccco2)C(=O)/C1=C/c1ccc(-c2cccc([N+](=O)[O-])c2)o1	0	90	67	-	0	0
O=Cc1cn(Cc2ccccc2F)c2ccccc12	45	0	0	0	0	0	A3A conf=0
O=Cc1cn(Cc2c(F)cccc2Cl)c2ccccc12	0	0	0	0	0	0
CCOC(=O)[C@]12Cc3ccccc3[C@H]1N(CCC(=O)OC)C(=O)c1ccccc12	-	-	0	-	-	-
O=C1NC(=O)N(c2cccc(Cl)c2)C(=O)/C1=C\c1ccc(Sc2nc3ccccc3[nH]2)o1	0	0	65	0	0	0
O=C1NC(=O)N(CCc2ccc(F)cc2)C(=O)/C1=C/c1cccs1	0	0	0	0	0	0
CC(C)(C#CCCCCC#CC(C)(C)[N+](C)(C)C)[N+](C)(C)C	51	-	-	-	-	0	A3A conf=46
O=C1NCN(c2ccccc2)C12CCN(C(c1ccccc1OC(F)(F)F)c1nnnn1-c1ccc3c(c1)OCCO3)CC2 (centres undefined)	-	-	0	-	0	-
S=C(NCCc1ccccc1)N1Cc2ccc(Br)cc2-n2nncc2C1	-	-	0	-	0	-
Cc1cccc(N2C(=O)NC(=O)/C(=C/c3ccc(-c4ccc(C(=O)O)c(Cl)c4)o3)C2=O)c1	0	-	-	-	-	0
CC1=C(C)CN2CC(C#N)=C(N)C2C1 (centres undefined)	-	-	0	-	0	-
Cc1ccccc1N1C(=O)NC(=O)/C(=C\c2ccc3c(c2)CCCN3Cc2ccccc2)C1=O	0	0	39	-	0	0
CCOC(=O)c1cccc(C2=C(CNC(=O)c3cccnc3)[C@H]3CC[C@@H](C2)N3Cc2ccccc2)c1	-	0	0	0	55	-
COC1=C(C)C(=O)C2=C(C1=O)C(CO)N1C(C#N)C3CC4C(C1C2N1CCOC41)N3C (centres undefined)	-	84	0	83	0	-
C=C1C(C)C2C(Cc3ccccc3)NC(=O)C23OC(=O)/C=C/C(O)CCCC(C)C/C=C/C3C1O (centres undefined)	-	0	0	0	57	-
N#Cc1ncc(N=Cc2ccc(N(CCCl)CCCl)cc2)s1	-	0	0	0	0	-
COc1ccccc1N1C(=O)NC(=O)/C(=C/c2ccc([N+](=O)[O-])s2)C1=O	0	72	-	-	-	0
O=C(O)c1cc[c]([Hg][Cl])cc1	0	122	0	0	0	0
COc1ccc(/C=C2/C(=O)NC(=O)N(c3ccccc3)C2=O)cc1CN1C(=O)c2ccccc2C1=O	0	0	0	0	0	0
CN(C)[C@@H]1C(=O)C(C(N)=O)=C(O)[C@@]2(O)C(=O)C3=C(O)c4c(O)cccc4[C@@](C)(O)[C@H]3[C@H](O)[C@@H]12	0	0	38!	0	0	0
Cc1cc(/C=C2\C(=O)NC(=O)N(c3ccc(Br)cc3)C2=O)c(C)n1-c1cc(C(=O)O)cc(C(=O)O)c1	0	0	0	-	0	0
COc1cc2nc(CN3CC=C(c4ccccc4)CC3)[nH]c(=O)c2cc1OC	0	0	0	73	0	0
COc1ccc(/C=C2/C(=O)N(Cc3ccco3)C(=O)N(C(C)C)C2=O)cc1	0	0	34	0	0	0
